What all share (experiment): DAPPL (digital affinity profiling via proximity ligation, sequencing); 10 mM Tris-HCl pH 7.5, 50 mM NaCl, 1 mM DTT, 4% glycerol, room temperature, 30 min; GST-TFs on glutathione beads, 16-mer random dsDNA library, 0.1% formaldehyde crosslink after washing; high values mean tight binding
The target of one test is T1, FLI1 (Homo sapiens, UniProt Q01543 1-452).
T1 sequence: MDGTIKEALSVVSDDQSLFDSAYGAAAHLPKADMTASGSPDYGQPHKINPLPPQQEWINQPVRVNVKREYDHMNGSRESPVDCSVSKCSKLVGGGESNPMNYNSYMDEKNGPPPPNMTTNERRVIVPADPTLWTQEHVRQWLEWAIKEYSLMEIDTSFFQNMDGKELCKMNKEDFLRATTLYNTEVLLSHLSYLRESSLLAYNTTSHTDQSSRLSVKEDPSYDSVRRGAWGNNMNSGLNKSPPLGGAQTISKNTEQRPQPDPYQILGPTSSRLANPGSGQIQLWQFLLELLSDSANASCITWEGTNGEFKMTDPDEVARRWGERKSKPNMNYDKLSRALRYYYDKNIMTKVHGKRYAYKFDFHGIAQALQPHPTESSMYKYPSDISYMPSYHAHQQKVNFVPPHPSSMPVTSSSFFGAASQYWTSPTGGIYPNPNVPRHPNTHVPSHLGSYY
The settings on record: protein: recombinant; tags: N-terminal GST; dsDNA, one strand shown. In a few lines: (§1)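 Human transcription factors were made in yeast as GST fusions, captured on glutathione beads and barcoded with DNA. With a tag-only sample included, the pool was incubated with 200 nmole of a random double-stranded 16-mer DNA library in Tris/NaCl/DTT/glycerol buffer at room temperature for 30 min, then crosslinked with 0.1% formaldehyde after washing, ligated by proximity, amplified and sequenced. For binding signal, each hexamer's read frequency for a factor is divided by its frequency for the tag-only sample.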

A further test concerns the target T2, ELK1 (Homo sapiens, UniProt P19419 1-428).
T2 sequence: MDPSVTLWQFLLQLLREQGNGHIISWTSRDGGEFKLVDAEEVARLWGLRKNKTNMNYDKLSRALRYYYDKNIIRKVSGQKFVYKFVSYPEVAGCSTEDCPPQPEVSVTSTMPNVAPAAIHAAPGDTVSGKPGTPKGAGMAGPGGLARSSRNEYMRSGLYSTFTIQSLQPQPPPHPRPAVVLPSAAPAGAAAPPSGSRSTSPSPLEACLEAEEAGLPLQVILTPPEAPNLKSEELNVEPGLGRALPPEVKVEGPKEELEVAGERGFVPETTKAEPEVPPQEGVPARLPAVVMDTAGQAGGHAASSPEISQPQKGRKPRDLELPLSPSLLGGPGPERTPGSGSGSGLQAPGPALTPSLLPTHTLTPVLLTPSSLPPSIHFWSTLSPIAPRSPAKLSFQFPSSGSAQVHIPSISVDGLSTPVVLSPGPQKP
The note with it: protein: recombinant; tags: N-terminal GST; dsDNA, one strand shown. In a few lines:
as §1

In a further test the target is T3, GABPA (Homo sapiens, UniProt Q06546 1-454).
T3 sequence: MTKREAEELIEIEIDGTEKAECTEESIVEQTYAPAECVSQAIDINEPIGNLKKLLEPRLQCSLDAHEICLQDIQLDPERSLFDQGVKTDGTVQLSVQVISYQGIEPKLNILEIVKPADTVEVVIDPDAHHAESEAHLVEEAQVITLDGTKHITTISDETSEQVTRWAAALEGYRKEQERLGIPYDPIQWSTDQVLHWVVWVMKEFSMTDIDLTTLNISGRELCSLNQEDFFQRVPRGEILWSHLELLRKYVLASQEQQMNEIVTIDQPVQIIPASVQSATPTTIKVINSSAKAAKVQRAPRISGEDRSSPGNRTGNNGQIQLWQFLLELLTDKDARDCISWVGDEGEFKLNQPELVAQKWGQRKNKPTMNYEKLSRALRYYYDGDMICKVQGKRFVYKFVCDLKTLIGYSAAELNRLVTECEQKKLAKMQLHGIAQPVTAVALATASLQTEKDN
The note with it: protein: recombinant; tags: N-terminal GST; dsDNA, one strand shown. In a few lines:
as §1

A further test concerns the target T4, ERG (Homo sapiens, UniProt P11308 1-479).
T4 sequence: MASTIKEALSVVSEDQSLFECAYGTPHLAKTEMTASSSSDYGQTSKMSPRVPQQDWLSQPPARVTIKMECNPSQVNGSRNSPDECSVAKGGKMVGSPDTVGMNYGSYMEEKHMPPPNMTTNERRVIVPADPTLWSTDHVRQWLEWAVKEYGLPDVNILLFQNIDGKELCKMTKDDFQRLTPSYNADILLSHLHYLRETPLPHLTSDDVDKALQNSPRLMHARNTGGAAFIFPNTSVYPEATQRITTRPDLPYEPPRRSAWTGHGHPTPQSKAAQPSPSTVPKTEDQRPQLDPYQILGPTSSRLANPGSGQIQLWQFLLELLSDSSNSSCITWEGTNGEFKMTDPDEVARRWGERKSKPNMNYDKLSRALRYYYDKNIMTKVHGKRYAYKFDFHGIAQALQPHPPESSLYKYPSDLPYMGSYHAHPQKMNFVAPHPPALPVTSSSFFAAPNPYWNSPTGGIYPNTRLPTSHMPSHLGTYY
The settings on record: protein: recombinant; tags: N-terminal GST; dsDNA, one strand shown. In a few lines:
as §1

A further test addresses ELF1 (Homo sapiens, UniProt P32519 1-619). The settings on record: protein: recombinant; tags: N-terminal GST; dsDNA, one strand shown. In a few lines: as §1
A further test addresses T5, EHF (Homo sapiens, UniProt Q9NZC4 1-300).
T5 sequence: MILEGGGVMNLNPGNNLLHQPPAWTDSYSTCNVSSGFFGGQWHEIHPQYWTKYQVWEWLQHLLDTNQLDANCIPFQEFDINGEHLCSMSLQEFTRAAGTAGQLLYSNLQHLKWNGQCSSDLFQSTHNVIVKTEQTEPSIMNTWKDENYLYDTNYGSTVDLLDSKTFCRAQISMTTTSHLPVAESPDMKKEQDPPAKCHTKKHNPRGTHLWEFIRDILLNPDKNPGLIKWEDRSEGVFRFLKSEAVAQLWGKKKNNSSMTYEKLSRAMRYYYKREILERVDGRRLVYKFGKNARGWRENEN
The settings on record: protein: recombinant; tags: N-terminal GST; dsDNA, one strand shown. In a few lines:
as §1

The target of the next test is SPI1 (Homo sapiens, UniProt P17947 1-270). The note with it: protein: recombinant; tags: N-terminal GST; dsDNA, one strand shown. In a few lines:
as §1

In the next test the target is SPIB (Homo sapiens, UniProt Q01892 1-262). The note with it: protein: recombinant; tags: N-terminal GST; dsDNA, one strand shown. In a few lines:
as §1

The next test deals with T6, ELK3 (Homo sapiens, UniProt P41970 1-407).
T6 sequence: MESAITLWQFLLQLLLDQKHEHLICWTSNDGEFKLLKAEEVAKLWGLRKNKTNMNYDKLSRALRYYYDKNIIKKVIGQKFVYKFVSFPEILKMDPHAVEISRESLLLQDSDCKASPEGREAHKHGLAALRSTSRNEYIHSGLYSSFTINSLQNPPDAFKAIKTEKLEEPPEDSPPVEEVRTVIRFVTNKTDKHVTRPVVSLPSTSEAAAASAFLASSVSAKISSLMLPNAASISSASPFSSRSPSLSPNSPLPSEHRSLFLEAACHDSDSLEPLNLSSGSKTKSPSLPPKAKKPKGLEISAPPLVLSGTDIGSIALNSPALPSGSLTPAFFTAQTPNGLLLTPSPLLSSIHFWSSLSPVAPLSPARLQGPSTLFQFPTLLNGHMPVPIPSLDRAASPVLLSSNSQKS
The note with it: protein: recombinant; tags: N-terminal GST; dsDNA, one strand shown. In a few lines:
as §1

Another test deals with T7, FEV (Homo sapiens, UniProt Q99581 1-238).
T7 sequence: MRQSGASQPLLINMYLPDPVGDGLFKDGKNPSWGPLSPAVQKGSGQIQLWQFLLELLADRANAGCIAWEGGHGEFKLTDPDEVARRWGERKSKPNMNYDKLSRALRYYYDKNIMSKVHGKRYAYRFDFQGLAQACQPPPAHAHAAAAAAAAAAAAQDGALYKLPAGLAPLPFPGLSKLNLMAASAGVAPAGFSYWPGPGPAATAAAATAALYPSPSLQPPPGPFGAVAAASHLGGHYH
The settings on record: protein: recombinant; tags: N-terminal GST; dsDNA, one strand shown. In a few lines: as §1

A further test has as its target ETV5 (Homo sapiens, UniProt P41161 1-510). The note with it: protein: recombinant; tags: N-terminal GST; dsDNA, one strand shown. In a few lines: as §1
For a further test, the target named is HSF1 (Homo sapiens, UniProt Q00613 1-529). The note with it: protein: recombinant; tags: N-terminal GST; chain copies: 3; dsDNA, one strand shown. In a few lines:
as §1

A further test deals with T8, SPIC (Homo sapiens, UniProt Q8N5J4 1-248).
T8 sequence: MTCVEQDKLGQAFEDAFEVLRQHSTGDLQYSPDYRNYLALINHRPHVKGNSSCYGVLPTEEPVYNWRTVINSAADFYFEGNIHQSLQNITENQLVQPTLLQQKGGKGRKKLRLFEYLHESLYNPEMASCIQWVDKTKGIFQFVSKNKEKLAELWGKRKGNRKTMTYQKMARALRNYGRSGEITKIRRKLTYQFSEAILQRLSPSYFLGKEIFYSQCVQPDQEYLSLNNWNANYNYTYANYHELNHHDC
The note with it: protein: recombinant; tags: N-terminal GST; dsDNA, one strand shown. In a few lines: as §1

The next test addresses ELF4 (Homo sapiens, UniProt Q99607 1-663). The settings on record: protein: recombinant; tags: N-terminal GST; dsDNA, one strand shown. In a few lines: as §1
Another test concerns the target T9, ELK4 (Homo sapiens, UniProt P28324-2 1-405).
T9 sequence: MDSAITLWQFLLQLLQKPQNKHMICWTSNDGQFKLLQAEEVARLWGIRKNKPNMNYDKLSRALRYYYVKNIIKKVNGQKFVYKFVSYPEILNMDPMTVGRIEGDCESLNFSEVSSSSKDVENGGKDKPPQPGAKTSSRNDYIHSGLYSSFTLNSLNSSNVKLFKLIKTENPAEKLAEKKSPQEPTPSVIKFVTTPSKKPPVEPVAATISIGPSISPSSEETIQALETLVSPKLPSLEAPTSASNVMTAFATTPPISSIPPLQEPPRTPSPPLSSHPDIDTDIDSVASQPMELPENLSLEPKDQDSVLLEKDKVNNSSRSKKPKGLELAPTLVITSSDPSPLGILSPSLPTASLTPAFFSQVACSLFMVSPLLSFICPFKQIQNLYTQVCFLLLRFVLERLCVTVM
The note with it: protein: recombinant; tags: N-terminal GST; dsDNA, one strand shown. In a few lines: as §1

The target of a further test is T10, ETV2 (Homo sapiens, UniProt O00321 1-342).
T10 sequence: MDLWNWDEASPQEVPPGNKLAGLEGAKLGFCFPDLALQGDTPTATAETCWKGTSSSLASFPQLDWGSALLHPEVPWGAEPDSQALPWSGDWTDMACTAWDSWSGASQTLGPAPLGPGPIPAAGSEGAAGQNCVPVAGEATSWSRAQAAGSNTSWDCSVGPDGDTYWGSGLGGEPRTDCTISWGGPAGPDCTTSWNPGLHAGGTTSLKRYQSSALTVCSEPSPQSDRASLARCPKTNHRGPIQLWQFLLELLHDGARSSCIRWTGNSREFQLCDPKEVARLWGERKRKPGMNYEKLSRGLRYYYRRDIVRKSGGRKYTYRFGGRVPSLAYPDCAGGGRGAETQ
The settings on record: protein: recombinant; tags: N-terminal GST; dsDNA, one strand shown. In a few lines: as §1

The target of another test is T11, ELF3 (Homo sapiens, UniProt P78545 1-371).
T11 sequence: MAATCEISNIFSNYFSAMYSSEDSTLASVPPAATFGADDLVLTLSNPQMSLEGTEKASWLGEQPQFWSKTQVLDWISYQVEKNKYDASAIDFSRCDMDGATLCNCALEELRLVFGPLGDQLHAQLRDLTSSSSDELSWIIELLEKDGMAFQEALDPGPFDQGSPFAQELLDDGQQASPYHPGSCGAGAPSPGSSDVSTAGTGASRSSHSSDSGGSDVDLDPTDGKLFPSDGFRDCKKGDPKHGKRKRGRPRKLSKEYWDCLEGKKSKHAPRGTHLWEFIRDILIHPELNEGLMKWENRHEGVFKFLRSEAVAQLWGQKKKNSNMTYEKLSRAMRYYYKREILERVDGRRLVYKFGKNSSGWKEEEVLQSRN
The settings on record: protein: recombinant; tags: N-terminal GST; dsDNA, one strand shown. In a few lines: as §1

In another test the target is CRX (Homo sapiens, UniProt O43186 1-299). The note with it: protein: recombinant; tags: N-terminal GST; dsDNA, one strand shown. In a few lines:
as §1

A further test has as its target ETV1 (Homo sapiens, UniProt P50549 1-477). The note with it: protein: recombinant; tags: N-terminal GST; dsDNA, one strand shown. In a few lines: as §1

Sequence of ELF4 (Q99607 whole entry): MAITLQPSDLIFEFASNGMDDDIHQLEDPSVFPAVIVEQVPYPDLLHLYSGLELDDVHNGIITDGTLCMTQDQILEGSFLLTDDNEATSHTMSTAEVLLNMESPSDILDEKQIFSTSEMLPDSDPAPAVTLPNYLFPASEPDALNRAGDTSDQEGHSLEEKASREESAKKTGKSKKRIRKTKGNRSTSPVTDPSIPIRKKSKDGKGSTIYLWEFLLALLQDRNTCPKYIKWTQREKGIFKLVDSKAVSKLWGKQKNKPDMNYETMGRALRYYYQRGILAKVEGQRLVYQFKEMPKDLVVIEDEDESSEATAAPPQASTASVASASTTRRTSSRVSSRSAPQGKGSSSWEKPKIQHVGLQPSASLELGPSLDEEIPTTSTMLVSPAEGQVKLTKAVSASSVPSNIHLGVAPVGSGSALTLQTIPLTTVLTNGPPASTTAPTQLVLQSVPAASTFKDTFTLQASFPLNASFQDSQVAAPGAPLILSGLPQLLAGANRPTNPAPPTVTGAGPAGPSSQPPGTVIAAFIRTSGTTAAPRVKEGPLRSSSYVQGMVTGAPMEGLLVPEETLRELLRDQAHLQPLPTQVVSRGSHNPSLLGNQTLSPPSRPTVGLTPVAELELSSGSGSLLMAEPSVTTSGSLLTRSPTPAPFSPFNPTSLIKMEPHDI
Sequence of ETV1 (P50549 whole entry): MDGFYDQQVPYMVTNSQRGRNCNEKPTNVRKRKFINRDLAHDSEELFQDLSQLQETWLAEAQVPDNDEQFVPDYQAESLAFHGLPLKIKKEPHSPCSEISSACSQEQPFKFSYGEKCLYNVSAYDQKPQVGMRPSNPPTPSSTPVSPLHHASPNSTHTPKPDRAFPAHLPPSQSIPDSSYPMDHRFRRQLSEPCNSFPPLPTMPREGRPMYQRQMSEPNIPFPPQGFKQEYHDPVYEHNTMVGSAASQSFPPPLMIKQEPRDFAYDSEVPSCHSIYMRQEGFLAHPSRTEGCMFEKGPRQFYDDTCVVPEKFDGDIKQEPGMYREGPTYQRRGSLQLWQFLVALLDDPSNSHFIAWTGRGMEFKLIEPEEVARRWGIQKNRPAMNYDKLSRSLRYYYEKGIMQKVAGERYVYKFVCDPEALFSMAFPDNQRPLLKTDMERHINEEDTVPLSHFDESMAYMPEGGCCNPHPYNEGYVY
Sequence of HSF1 (Q00613 whole entry): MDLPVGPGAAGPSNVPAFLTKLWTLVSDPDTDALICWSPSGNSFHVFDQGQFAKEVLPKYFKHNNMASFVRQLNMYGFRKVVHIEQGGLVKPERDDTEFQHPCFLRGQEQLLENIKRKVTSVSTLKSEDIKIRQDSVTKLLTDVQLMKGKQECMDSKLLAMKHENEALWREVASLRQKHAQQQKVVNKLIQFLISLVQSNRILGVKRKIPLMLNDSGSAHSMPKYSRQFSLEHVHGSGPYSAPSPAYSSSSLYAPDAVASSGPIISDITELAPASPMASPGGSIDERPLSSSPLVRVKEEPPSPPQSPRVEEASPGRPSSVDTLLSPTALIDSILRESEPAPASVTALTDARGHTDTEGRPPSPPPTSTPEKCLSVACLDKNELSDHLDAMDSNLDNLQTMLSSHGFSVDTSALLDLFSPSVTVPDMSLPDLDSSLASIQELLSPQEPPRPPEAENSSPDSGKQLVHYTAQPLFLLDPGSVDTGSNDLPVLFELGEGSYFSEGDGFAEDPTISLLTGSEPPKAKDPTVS
Sequence of ETV5 (P41161 whole entry): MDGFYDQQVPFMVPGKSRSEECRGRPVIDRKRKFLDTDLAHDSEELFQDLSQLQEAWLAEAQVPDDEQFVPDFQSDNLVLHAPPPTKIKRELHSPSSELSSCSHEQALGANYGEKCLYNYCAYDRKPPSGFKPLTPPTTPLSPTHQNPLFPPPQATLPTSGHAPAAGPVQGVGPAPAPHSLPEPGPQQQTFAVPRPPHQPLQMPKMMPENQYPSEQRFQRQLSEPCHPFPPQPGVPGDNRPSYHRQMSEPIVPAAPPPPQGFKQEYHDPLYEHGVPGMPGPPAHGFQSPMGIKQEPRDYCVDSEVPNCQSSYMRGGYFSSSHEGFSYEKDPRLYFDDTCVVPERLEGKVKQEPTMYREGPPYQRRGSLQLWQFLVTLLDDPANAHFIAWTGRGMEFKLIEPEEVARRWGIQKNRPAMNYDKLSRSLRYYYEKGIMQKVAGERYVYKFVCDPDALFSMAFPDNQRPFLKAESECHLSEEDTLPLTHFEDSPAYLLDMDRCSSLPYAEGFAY
Sequence of CRX (O43186 whole entry): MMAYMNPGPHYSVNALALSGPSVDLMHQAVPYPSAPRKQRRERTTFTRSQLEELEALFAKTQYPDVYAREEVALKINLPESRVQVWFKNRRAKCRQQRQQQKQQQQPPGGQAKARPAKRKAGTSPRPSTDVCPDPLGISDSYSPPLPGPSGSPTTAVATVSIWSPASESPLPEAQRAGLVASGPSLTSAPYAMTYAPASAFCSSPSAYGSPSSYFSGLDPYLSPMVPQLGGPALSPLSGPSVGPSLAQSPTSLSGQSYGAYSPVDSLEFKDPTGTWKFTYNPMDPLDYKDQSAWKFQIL
Sequence of SPIB (Q01892 whole entry): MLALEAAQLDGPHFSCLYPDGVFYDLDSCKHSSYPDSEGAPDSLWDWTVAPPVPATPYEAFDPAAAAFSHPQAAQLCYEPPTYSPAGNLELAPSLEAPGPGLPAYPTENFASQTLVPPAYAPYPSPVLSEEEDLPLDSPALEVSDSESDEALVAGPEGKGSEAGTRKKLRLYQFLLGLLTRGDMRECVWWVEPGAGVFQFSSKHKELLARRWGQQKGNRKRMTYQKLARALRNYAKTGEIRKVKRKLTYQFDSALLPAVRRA
Sequence of ELF1 (P32519 whole entry): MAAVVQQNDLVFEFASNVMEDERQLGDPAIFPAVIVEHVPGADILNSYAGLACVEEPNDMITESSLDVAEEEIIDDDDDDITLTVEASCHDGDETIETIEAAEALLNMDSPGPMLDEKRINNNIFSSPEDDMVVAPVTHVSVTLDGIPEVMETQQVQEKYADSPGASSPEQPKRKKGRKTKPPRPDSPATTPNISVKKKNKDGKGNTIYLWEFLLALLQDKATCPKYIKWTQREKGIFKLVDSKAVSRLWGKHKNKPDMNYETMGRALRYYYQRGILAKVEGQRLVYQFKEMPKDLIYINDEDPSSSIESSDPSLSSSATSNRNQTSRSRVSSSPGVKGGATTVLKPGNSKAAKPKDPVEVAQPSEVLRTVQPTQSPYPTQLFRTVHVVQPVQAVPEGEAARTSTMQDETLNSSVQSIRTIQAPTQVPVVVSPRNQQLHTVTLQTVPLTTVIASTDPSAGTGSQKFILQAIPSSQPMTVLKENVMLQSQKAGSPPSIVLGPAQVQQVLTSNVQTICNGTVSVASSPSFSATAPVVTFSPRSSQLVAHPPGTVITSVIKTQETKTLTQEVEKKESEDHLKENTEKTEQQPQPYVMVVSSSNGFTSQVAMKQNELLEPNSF

Regarding ATCCCG, the binding signal with FLI1 is 1.5 fold enrichment (6-mer frequency, TF over GST control); with ELK1, 1.36 fold enrichment (6-mer frequency, TF over GST control); with GABPA, 1.47 fold enrichment (6-mer frequency, TF over GST control); in the test with ERG, 1.44 fold enrichment (6-mer frequency, TF over GST control); in the test with ELF1 it was 1.42 fold enrichment (6-mer frequency, TF over GST control); with EHF it was 1.39 fold enrichment (6-mer frequency, TF over GST control). For the same sequence, the binding signal with SPI1 was 1.32 fold enrichment (6-mer frequency, TF over GST control); with SPIB it was 1.39 fold enrichment (6-mer frequency, TF over GST control); with ELK3 it was 1.34 fold enrichment (6-mer frequency, TF over GST control); with FEV, 1.35 fold enrichment (6-mer frequency, TF over GST control); with ETV5, 1.43 fold enrichment (6-mer frequency, TF over GST control); with HSF1, 1.58 fold enrichment (6-mer frequency, TF over GST control). Besides, the binding signal with SPIC was 1.39 fold enrichment (6-mer frequency, TF over GST control); with ELF4, 1.4 fold enrichment (6-mer frequency, TF over GST control); with ELK4, 1.37 fold enrichment (6-mer frequency, TF over GST control); with ETV2, 1.28 fold enrichment (6-mer frequency, TF over GST control); in the test with ELF3, 1.37 fold enrichment (6-mer frequency, TF over GST control); with CRX it was 1.67 fold enrichment (6-mer frequency, TF over GST control). Further, in the test with ETV1, the binding signal was 1.44 fold enrichment (6-mer frequency, TF over GST control).
